Measurements: PubChem BioAssay AID1275 (Emory University Molecular Libraries Screening Center, 2008)
In all, about 1,000 compounds went through this assay and about 160 (16%) were called active. The rule behind the calls is not given here. Some of the results follow.

target: Neutrophil cytosol factor 1 (Homo sapiens) (UniProt P14598); experiment: blockers of ligand binding to p47phox – biochemical, NADPH oxidase regulatory subunit, fluorescence polarization, dose response (AID 1275); details: at 12.5 µM
Sequence (P14598 whole entry, looked up): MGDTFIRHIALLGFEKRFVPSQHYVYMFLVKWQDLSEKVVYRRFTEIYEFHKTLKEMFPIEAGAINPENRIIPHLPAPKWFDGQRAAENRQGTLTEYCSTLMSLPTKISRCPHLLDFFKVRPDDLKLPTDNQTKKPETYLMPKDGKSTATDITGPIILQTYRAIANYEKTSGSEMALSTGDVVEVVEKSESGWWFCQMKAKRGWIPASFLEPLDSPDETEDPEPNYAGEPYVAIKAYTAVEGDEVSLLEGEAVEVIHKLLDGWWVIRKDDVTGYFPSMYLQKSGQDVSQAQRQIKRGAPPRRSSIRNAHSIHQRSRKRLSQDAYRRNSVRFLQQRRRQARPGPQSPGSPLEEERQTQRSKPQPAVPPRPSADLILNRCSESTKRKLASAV

Percent of control, lower = inhibition, active:
N#CC(C#N)=C1C=C2C=C(N3CCCCC3)CCC2CC1 (stereo unspecified) 107
Cc1ccc(-n2c(C)cc(C3N=C(N)Nc4nc5ccccc5n43)c2C)c(C)c1 (stereo unspecified) 66.2
CCN1CCN(Cc2ccc(NC(=O)c3ccc(C)c(NC(=O)c4c[nH]c5cc(C(F)(F)F)ccc5c4=O)c3)cc2C(F)(F)F)CC1 53.8
CN(C)c1ccc(/C=C/C(=O)c2cc(Cl)ccc2O)cc1 50.8
Cc1ccc2cc3c(N)c4c(C)ccc(C)c4nc3nc2c1 51.8
CN(C)c1ccc(/C=C(\C#N)C(=O)c2ccccc2)cc1 69.6
